# Source: the OligoGym collection
# Molecular target: IFI44L
# Assay: pooled miR-30 sensor sort-seq; sequence = guide strand
# Conditions: shRNA
# Also: reference of the scale not given here.
row,Sequence,sensor-assay potency score (higher = more potent)
1,TAGCATTTTATGGACATTCATG,-1.18
2,TTATGGACATTCATGACCCGGC,-0.0543
3,TAATACTTCTTTGTGAACTTGC,0.781
4,TTGAAGTGAAAACCATAGGGAA,-0.486
5,TTTGTGAACTTGCTTCACTTTT,-0.819
6,TACTTCTTTGTGAACTTGCTTC,0.0933
7,TTTATGGACATTCATGACCCGG,-1.2
8,TTGTCTTGAAGAACCTCACTGC,0.709
9,TTTCGATAAACGACACACCAGT,-0.943
10,TATGTCGTCTAGGTTATCCTTA,0.221
11,TTCTTTGTGAACTTGCTTCACT,0.156

# Molecular target: IFLTD1
# Assay: as above
# Conditions: shRNA
row,Sequence,sensor-assay potency score (higher = more potent)
1,TTGCTTTTCTAGTAGCTGGTTG,-0.208
2,TTTTCCACTCTGGAACAGCTAC,-0.846
3,TAGACAGATAGTAACCAAGAGG,-1.22
4,TAAGTTTCTTTGAATCACCAAA,-0.981
5,TTGTTATACAATCAGGACTTGC,-1.51
6,TATAGTTACTCTACTAATCTGA,0.529
7,TTGCTCTAAACTTGTCTTGTTC,-0.614
8,TCTTCTTTTTCTTAGACCCTGA,-0.319
9,TTGTCCATTCACATTTTGCTGG,-0.587
10,TTGAATAATACTAACCATCTGC,0.269
11,TAATTTGAGATATCTTTCTTAG,-0.577
12,TTGAGATATCTTTCTTAGGTTG,-0.851
